± gives the standard deviation.

From the supplement of paper PMC10646978 come the findings set out here.

Details in all cases: modulator concentration 10 µM
For test [1], the system named is RAW-Dual (murine macrophage reporter line). As to the kind of experiment: NF-kB reporter (SEAP) activity fold change vs agonist alone; higher = enhanced NF-kB activity. An outline of the steps: (§1)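 RAW-Dual murine macrophage reporter cells were seeded at 50 000 per well in 384-well plates and pre-incubated 1 hour at 37 °C with compound pin-transferred to 10 μM final. After 1 hour, a PRR agonist was added and cells incubated overnight. Supernatant NF-κB (SEAP, QUANTI-Blue, 620 nm absorbance) and IRF (Lucia luciferase, QUANTI-Luc, luminescence) signals were divided by the mean agonist-only control on the same plate to give fold change. Two replicate plates were averaged, with errors by propagation.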

For test [2] the test system is unchanged. As to the kind of experiment: IRF reporter (Lucia luciferase) activity fold change vs agonist alone; higher = enhanced IRF activity. In outline: as §1
Test [3] has the same test system. Description: viability score (confluency relative to resting cells, overnight) (fraction); higher = more viable, active = viable (0.7 or more). An outline of the steps:
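RAW-Dual macrophages in 384-well plates were exposed overnight to compound at 10 μM final. Confluency was imaged with IncuCyte, and two confluency masks were generated with IncuCyte software over all imaged wells. The viability score is confluency expressed relative to resting cells. Compounds were called viable if both masks exceeded 70% of resting cells.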

Setting [4] is: agonist: CpG ODN 1826 0.5 ug/mL.

Take `COc1ccc(OC)c(-c2csc(NC(=O)C3CC3)n2)c1`: the NF-kB reporter worked out at 1.11 ± 0.068 in test [1] (setting [4]), 0.972 ± 0.08 in test [1] (agonist: LPS 0.1 ug/mL) and 1 ± 0.034 in test [1] (agonist: MPLA […]). Further, the IRF reporter in test [2] (agonist: 3'3'-cGAMP 10 ug/mL) came to 0.935 ± 0.043; in test [2] (agonist: LPS 0.1 ug/mL) it was 1.01 ± 0.061; in test [2] (agonist: MPLA […]) it was 1.13 ± 0.12. Moreover, the viability score in test [3] was 0.994 (active).
For the compound `O=S(=O)(Nc1ccc(-c2nc3cccnc3s2)cc1)c1cccs1`, the NF-kB reporter in test [1] (setting [4]) worked out at 0.902 ± 0.23; in test [1] (agonist: LPS 0.1 ug/mL) it was 0.748 ± 0.23; in test [1] (agonist: MPLA […]) it was 0.566 ± 0.07. Moreover, the values for the IRF reporter in test [2] (agonist: 3'3'-cGAMP 10 ug/mL), in test [2] (agonist: LPS 0.1 ug/mL) and in test [2] (agonist: MPLA […]) were 0.783 ± 0.027, 0.973 ± 0.37 and 0.892 ± 0.12, respectively. Besides, in test [3], the viability score is 0.672 (inactive).
Regarding `O=C(Nc1cc(C(F)(F)F)cc(C(F)(F)F)c1)c1ccc([N+](=O)[O-])cc1`, the NF-kB reporter turned out to be 0.977 ± 0.09 in test [1] (setting [4]), 1.03 ± 0.14 in test [1] (agonist: LPS 0.1 ug/mL) and 1.02 ± 0.063 in test [1] (agonist: MPLA […]). Besides, the IRF reporter was determined as 0.998 ± 0.03 in test [2] (agonist: 3'3'-cGAMP 10 ug/mL), 1.42 ± 0.14 in test [2] (agonist: LPS 0.1 ug/mL) and 1.05 ± 0.075 in test [2] (agonist: MPLA […]). Further, the viability score in test [3] is 1.01 (active).
On to `CN(C)CCN(Cc1ccccc1)Cc1cccc(Cl)c1`, for which the NF-kB reporter in test [1] (setting [4]) turned out to be 0.976 ± 0.057; in test [1] (agonist: LPS 0.1 ug/mL), 0.928 ± 0.16; in test [1] (agonist: MPLA […]), 1.05 ± 0.044. The IRF reporter was 0.838 ± 0.04 in test [2] (agonist: 3'3'-cGAMP 10 ug/mL), 1.02 ± 0.048 in test [2] (agonist: LPS 0.1 ug/mL) and 0.87 ± 0.1 in test [2] (agonist: MPLA […]). In addition, the viability score in test [3] was 0.999 (active).
For the compound `C=CCn1c(=N)n(CC(O)c2ccco2)c2ccccc21.Cl` (stereo unspecified), the NF-kB reporter turned out to be 1.15 ± 0.13 in test [1] (setting [4]), 0.961 ± 0.1 in test [1] (agonist: LPS 0.1 ug/mL) and 1.21 ± 0.056 in test [1] (agonist: MPLA […]). Further, the results for the IRF reporter in test [2] (agonist: 3'3'-cGAMP 10 ug/mL), in test [2] (agonist: LPS 0.1 ug/mL) and in test [2] (agonist: MPLA […]) were 1.07 ± 0.17, 1.03 ± 0.043 and 0.936 ± 0.061, respectively. The viability score in test [3] is 1 (active).
On to `O=C(NN=Cc1c(O)ccc2ccccc12)c1ccccc1`, for which the NF-kB reporter in test [1] (setting [4]) is 1.48 ± 0.12; in test [1] (agonist: LPS 0.1 ug/mL) it was 1.19 ± 0.08; in test [1] (agonist: MPLA […]), 1.12 ± 0.054. Further, the results for the IRF reporter in test [2] (agonist: 3'3'-cGAMP 10 ug/mL), in test [2] (agonist: LPS 0.1 ug/mL) and in test [2] (agonist: MPLA […]) were 0.752 ± 0.11, 1.23 ± 0.077 and 1.14 ± 0.12, respectively. In addition, the viability score in test [3] is 0.979 (active).
Regarding `CCOC(=O)C1=CC2(CC)CCCN3CCc4c(n1c1ccccc41)C32` (stereo unspecified), the NF-kB reporter in test [1] (setting [4]) was 0.79 ± 0.061; in test [1] (agonist: LPS 0.1 ug/mL), 0.928 ± 0.078; in test [1] (agonist: MPLA […]) it was 0.915 ± 0.09. Further, the IRF reporter is 0.963 ± 0.032 in test [2] (agonist: 3'3'-cGAMP 10 ug/mL), 1.3 ± 0.13 in test [2] (agonist: LPS 0.1 ug/mL) and 1.4 ± 0.21 in test [2] (agonist: MPLA […]). Further, in test [3], the viability score was 1.03 (active).
With `CCOc1ccc(-c2nc3c(c(C)nn3-c3ccccc3)c3cc(OC)c(OC)cc23)cc1`, the values for the NF-kB reporter in test [1] (setting [4]), in test [1] (agonist: LPS 0.1 ug/mL) and in test [1] (agonist: MPLA […]) were 0.812 ± 0.063, 0.934 ± 0.089 and 1.05 ± 0.095, respectively. Further, the IRF reporter in test [2] (agonist: 3'3'-cGAMP 10 ug/mL) was 0.948 ± 0.043; in test [2] (agonist: LPS 0.1 ug/mL) it was 1.29 ± 0.075; in test [2] (agonist: MPLA […]), 1.48 ± 0.14. The viability score in test [3] was 1 (active).
On to `CCN(CC)CCNC(=O)c1c(C)[nH]c(/C=C2\C(=O)Nc3ccc(F)cc32)c1C.O=C(O)C[C@H](O)C(=O)O`, for which the NF-kB reporter came to 0.186 ± 0.011 in test [1] (setting [4]), 0.791 ± 0.11 in test [1] (agonist: LPS 0.1 ug/mL) and 0.636 ± 0.061 in test [1] (agonist: MPLA […]). Moreover, the IRF reporter in test [2] (agonist: 3'3'-cGAMP 10 ug/mL) worked out at 0.0261 ± 0.0039; in test [2] (agonist: LPS 0.1 ug/mL), 0.048 ± 0.0053; in test [2] (agonist: MPLA […]) it was 0.0544 ± 0.016. In test [3], the viability score was 0.117 (inactive).
In the case of `Cc1sc2ncnc(Nc3ccc(F)cc3)c2c1C`, the NF-kB reporter in test [1] (setting [4]) stood at 0.813 ± 0.035; in test [1] (agonist: LPS 0.1 ug/mL) it was 0.948 ± 0.11; in test [1] (agonist: MPLA […]) it was 1.22 ± 0.071. The results for the IRF reporter in test [2] (agonist: 3'3'-cGAMP 10 ug/mL), in test [2] (agonist: LPS 0.1 ug/mL) and in test [2] (agonist: MPLA […]) were 0.739 ± 0.034, 0.935 ± 0.19 and 1.07 ± 0.27, respectively. The viability score in test [3] is 0.981 (active).
`Cc1nc(C(=O)NCC(=O)O)c(O)c2ccc(Oc3ccccc3)cc12`: the NF-kB reporter was found to be 0.856 ± 0.12 in test [1] (setting [4]), 1.05 ± 0.39 in test [1] (agonist: LPS 0.1 ug/mL) and 0.94 ± 0.053 in test [1] (agonist: MPLA […]). Besides, the IRF reporter in test [2] (agonist: 3'3'-cGAMP 10 ug/mL) was found to be 0.925 ± 0.04; in test [2] (agonist: LPS 0.1 ug/mL) it was 1.09 ± 0.25; in test [2] (agonist: MPLA […]), 0.97 ± 0.28. Also, the viability score in test [3] was 0.996 (active).
For the compound `Cn1cnc2c(F)c(Nc3ccc(Br)cc3F)c(C(=O)NOCCO)cc21`, the NF-kB reporter in test [1] (setting [4]) was found to be 0.822 ± 0.071; in test [1] (agonist: LPS 0.1 ug/mL), 0.65 ± 0.052; in test [1] (agonist: MPLA […]), 0.666 ± 0.04. Moreover, the IRF reporter in test [2] (agonist: 3'3'-cGAMP 10 ug/mL) came out at 0.777 ± 0.045; in test [2] (agonist: LPS 0.1 ug/mL) it was 1.17 ± 0.23; in test [2] (agonist: MPLA […]), 1.35 ± 0.45. Moreover, the viability score in test [3] was 0.248 (inactive).
For `CC1=CC(=O)c2ccccc2C1=O`, the NF-kB reporter in test [1] (setting [4]) amounted to 2.29 ± 0.12; in test [1] (agonist: LPS 0.1 ug/mL) it was 1.31 ± 0.11; in test [1] (agonist: MPLA […]), 1.81 ± 0.2. The figures for the IRF reporter in test [2] (agonist: 3'3'-cGAMP 10 ug/mL), in test [2] (agonist: LPS 0.1 ug/mL) and in test [2] (agonist: MPLA […]) were 0.357 ± 0.023, 3.57 ± 0.25 and 1.33 ± 0.4, respectively. For the same compound, the viability score in test [3] was 0.0798 (inactive).
